Data taken from PubChem BioAssay (Tox21).
Unmarked numbers belong to inactive results. Calls of active or inactive are those of the source. Calls come from the whole dose curve; as a rule, active = well fitted curve in the direction sought with a large enough effect in the repeat runs; inconclusive = weak or mixed curves; inactive = flat fitted curve, though single readings scatter.

assay: qHTS assay to test for compound auto fluorescence at 590 nm (red) in HepG2 cells (AID 720674); settings: HepG2 autofluorescence, red 540/590 nm, 1 h; series mostly up to 91.3 µM
From the text: U.S. Tox21 Program National Center for Advancing Translational Sciences [NCATS] NIH Chemical Genomics Center [NCGC] U.S. Environmental Protection Agency [EPA] National Institutes of Environmental Health Sciences [NIEHS] National Toxicology Program [NTP] U.S. Food and Drug Administration [FDA] Tox21 Assay Overview: Compound auto fluorescence often interferes with screening of the compound library against various biological targets and signaling pathways. Some of these compounds may have fluorophoric properties. Such properties may interfere with the assay outputs resulting in false positives and/or negatives. To decrease such complications and ensure the compound activities are relevant in terms of biological response, the Tox21 10K compound library was screened for auto fluorescence. From the fluorophores used as reporter signals in our screening assays, the auto fluorescence equivalencies of compounds against three fluorophores have been evaluated: Triamterene, Fluorescein and Rose Bengal sodium for blue, green and red fluorescence, respectively. The fluorescence intensities were measured using Excitation/Emission wavelengths at 405/460nm, 485/535nm and 540/590nm for blue, green and red labels, respectively. This assay includes the red fluorescence data.
Tox21 Assay Protocol Summary: 2,000 HepG2 cells in 5 uL of culture medium (MEM containing 10% FBS) per well were dispensed into black wall/clear bottom 1536-well plates using a Multidrop Combi Dispenser (ThermoFisher Scientific, Waltham, MA). The assay plates were incubated overnight at 37 C to allow cell attachment to the well bottom, followed by the transfer of 23 nL compound or DMSO vehicle by a pintool work station (Kalypsys , San Diego, CA). After the assay plates were incubated for 1 hr at 37 C and 5% CO2, fluorescence intensities in the assay plates were measured by an Envision (PerkinElmer, Shelton, CT) plate reader using three labels for measuring blue, green and red fluorescence at […] 460, 535 and 590 nm respectively.
% is set by controls: 0 for no effect and ±100 for the full control effect.

Structure (SMILES)	outcome	fluorescence, relative to Rose Bengal
CCCc1c(OCCCOc2ccc(OCC(=O)O)cc2)ccc(C(C)=O)c1O	inactive	–
Fc1c(F)c(F)c(Br)c(F)c1F	inactive	–
CC1(C)C2=CCCC(C)(C)[C@]23CC[C@H]1C3	inactive	–
CCCCCCOC(=O)C(C)C	inactive	–
CCc1cccc(N(C)C(N)=Nc2cccc3ccccc23)c1	inactive	–
CC1=C(C=O)C(C)(C)CCC1	inactive	–
NC(=O)Cn1c(=O)cc(CCN2CCN(c3nccc4sccc34)CC2)c2ccc(F)cc21	inactive	–
CC(CCc1ccc2c(c1)OCO2)NN (stereo not given)	inactive	–
OCC1CC=CCC1 (stereo not given)	inactive	–
OC(CCCN1CCCCC1)(c1ccccc1)c1ccccc1	inactive	–
C=CC(C)(O)CCCC(C)CCCC(C)CCCC(C)C (stereo not given)	inactive	–
CCOC(=O)OCC	inactive	–
O=C(CCCCCCC(=O)Nc1ccccc1)NO	inactive	–
CC1=CC(=O)CC(C)(C)C1(O)/C=C/C(C)=C\C(=O)O (stereo not given)	inactive	–
CC(=O)Oc1ccc(C(=C2CCCCC2)c2ccc(OC(C)=O)cc2)cc1	inactive	–
O=S1OCCO1	inactive	–
COc1ccc(C(=O)c2cccc(O)c2)c(OC)c1	inactive	–
O=C(O)C(Cc1cc(I)c(O)c(I)c1)c1ccccc1 (stereo not given)	inactive	–
CCCCCC=CCC=CCCCCCCCC(=O)OCC	inactive	–
CC[C@H](NC(=O)c1cc(F)ccc1NS(=O)(=O)c1cccc2cccnc12)c1ccccc1	inactive	–

Structure (SMILES)	outcome	fluorescence, relative to Rose Bengal
c1cc[c]([Bi]([c]2ccccc2)[c]2ccccc2)cc1	inactive	–
CC(=O)Nc1ccccc1C	inactive	–
CO/N=C1\CN(c2nc3c(cc2F)c(=O)c(C(=O)O)cn3C2CC2)CC1CN (stereo not given)	inactive	–
Cc1cc(S(=O)(=O)O)ccc1N=Nc1c(O)ccc2ccccc12	inactive	–
CNC(=O)N(c1ccccc1)c1ccccc1	inactive	–
CCCCC(CC)CNCC(CC)CCCC (stereo not given)	inactive	–
CC(C)OCC1CO1 (stereo not given)	inactive	–
N#C[C@@H]1C[C@@H]2C[C@@H]2N1C(=O)[C@@H](N)C12CC3CC(CC(O)(C3)C1)C2	inactive	–
NC(=O)Nc1ccc(Cl)c(Cl)c1	inactive	–
CCOC(=O)C(C)Oc1ccc(Oc2nc3ccc(Cl)cc3o2)cc1 (stereo not given)	inactive	–
CCCCC(=O)O[C@]1(C(=O)CO)[C@@H](C)C[C@H]2[C@@H]3CCC4=CC(=O)C=C[C@]4(C)[C@@]3(F)[C@@H](O)C[C@@]21C	inactive	–
O=C(c1ccc(O)cc1)c1ccc(Cl)cc1	inactive	–
[O]=[Bi]	–	-0.152% [at 3.72 µM]
Cc1ccnc2ccccc12	inactive	–
CC1CN(c2cc3c(cc2F)c(=O)c(C(=O)O)cn3-c2ccc(F)cc2F)CCN1 (stereo not given)	inactive	–
CN1C(=O)CC(C)(c2ccccc2)C1=O (stereo not given)	inactive	–
Nc1ccc(C(=O)OCCCOC(=O)c2ccc(N)cc2)cc1	inactive	–
CN1CCCN=C1/C=C/c1cccs1	inactive	–
OCCSc1ccccc1	inactive	–
Cc1cc(O)c(C(C)C)cc1Cl	inactive	–
